The record followed here is PubChem BioAssay (EPA / NIEHS).

Results filed as inconclusive are left out. Activity calls are given as the source filed them. How the source made its calls: active means hit-call score of the fitted dose curve at least 0.9, where 1 is the maximum; inconclusive means response in the unintended direction; inactive means score below 0.9.

Chain of PGR (gene 5241) (P06401 whole entry, looked up): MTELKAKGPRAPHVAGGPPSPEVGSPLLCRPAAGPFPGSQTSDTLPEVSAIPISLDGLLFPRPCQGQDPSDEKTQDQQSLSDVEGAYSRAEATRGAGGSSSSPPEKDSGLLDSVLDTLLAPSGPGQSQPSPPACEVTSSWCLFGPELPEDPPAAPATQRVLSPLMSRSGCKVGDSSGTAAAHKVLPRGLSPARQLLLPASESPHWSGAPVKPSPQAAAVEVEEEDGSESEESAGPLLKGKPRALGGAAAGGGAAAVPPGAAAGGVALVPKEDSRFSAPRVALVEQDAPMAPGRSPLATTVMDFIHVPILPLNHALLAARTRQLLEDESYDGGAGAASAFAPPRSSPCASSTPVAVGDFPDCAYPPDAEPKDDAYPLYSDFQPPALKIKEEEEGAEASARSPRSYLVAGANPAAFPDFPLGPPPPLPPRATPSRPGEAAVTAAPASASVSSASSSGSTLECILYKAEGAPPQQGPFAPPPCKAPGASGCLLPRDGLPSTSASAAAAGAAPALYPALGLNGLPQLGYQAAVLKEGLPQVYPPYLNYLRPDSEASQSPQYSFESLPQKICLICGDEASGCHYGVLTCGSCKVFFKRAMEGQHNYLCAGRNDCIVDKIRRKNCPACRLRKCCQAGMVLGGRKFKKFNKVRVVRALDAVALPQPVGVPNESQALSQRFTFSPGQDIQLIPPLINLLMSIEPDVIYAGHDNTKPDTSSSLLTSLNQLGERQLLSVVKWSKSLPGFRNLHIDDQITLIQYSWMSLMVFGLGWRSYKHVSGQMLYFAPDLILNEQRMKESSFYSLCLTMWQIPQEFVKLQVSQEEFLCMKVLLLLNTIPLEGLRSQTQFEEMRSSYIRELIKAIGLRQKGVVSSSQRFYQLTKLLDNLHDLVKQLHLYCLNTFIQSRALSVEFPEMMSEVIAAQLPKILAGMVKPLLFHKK

The target in the first assay is PGR (gene 5241) (UniProt P06401). Nature of the assay: TOX21_PR_BLA_Followup_Antagonist_ratio: Tox21 HEK293 Progesterone Receptor (PR) Antagonism Beta-lactamase Follow-Up Assay, Ratio (AID 2283934).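 Further: PR-UAS-bla HEK293T cells stimulated with 1 nM R5020 agonist for 16 hr.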 A digest of the protocol:
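Cells are plated, rested 6 hr, then dosed with test compound in DMSO and challenged with 1 nM promegestone. After 16 hr incubation, substrate loading for 2 h at room temperature precedes fluorescence reading; viability is measured in the same wells.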
Turning to `C[C@]12C=CC(=O)C=C1CC[C@@H]1[C@@H]2C(=O)C[C@@]2(C)[C@H]1CC[C@]2(O)C(=O)CO`, the outcome was inactive.
The same measure, in the same setting: the value for `CCOc1ccc2c(c1)C(C)=CC(C)(C)N2` was “inactive”.
Same read-out and setting: the value for `Oc1ccc2ccccc2c1N=Nc1ccccc1` was “inactive”.
Regarding `CCc1c(C(=O)NN2CCCCC2)nn(-c2ccc(Cl)cc2Cl)c1-c1ccc(Br)cc1`, the AC50 is 25.5 µM (active).
For `Oc1ccc2c(c1)OC[C@@H](N1CCC(O)(c3ccc(F)cc3)CC1)[C@H]2O`, the result was inactive.
On the same count and under the same terms, as for `O=c1c(O)c(-c2ccc(O)c(O)c2)oc2cc(O)cc(O)c12`, the entry is “inactive”.

System in a further assay: not listed separately
Nature of the assay: TOX21_PR_BLA_Followup_Agonist_viability: Viability Assessment in the Tox21 HEK293 Progesterone Receptor (PR) Agonism Beta-lactamase Follow-Up Assay (AID 2283935).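 Further: signal loss means lower viability so actives are cytotoxic.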 A digest of the protocol: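 Cells were plated in medium with 2% charcoal-stripped FBS and rested 6 hr. Compounds in DMSO were then added for 16 hr at 37C, followed by the FRET substrate step and CellTiter-Glo luminescence after 30 min.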
Regarding `C[C@]12C=CC(=O)C=C1CC[C@@H]1[C@@H]2C(=O)C[C@@]2(C)[C@H]1CC[C@]2(O)C(=O)CO`, the compound was called inactive.
Still for that read-out and setting: the value for `CCOc1ccc2c(c1)C(C)=CC(C)(C)N2` was “inactive”; that for `Oc1ccc2ccccc2c1N=Nc1ccccc1` was “inactive”.
As for `CCc1c(C(=O)NN2CCCCC2)nn(-c2ccc(Cl)cc2Cl)c1-c1ccc(Br)cc1`, the result was inactive.
Same read-out and setting: the value for `Oc1ccc2c(c1)OC[C@@H](N1CCC(O)(c3ccc(F)cc3)CC1)[C@H]2O` was “inactive”.

System in a further assay: not listed separately
Nature of the assay: TOX21_PR_BLA_Followup_Antagonist_viability: Viability Assessment in the Tox21 HEK293 Progesterone Receptor (PR) Antagonism Beta-lactamase Follow-Up Assay (AID 2283936).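 Further: cells exposed to compound with R5020 agonist for 16 h; hits lower the luminescence signal meaning cytotoxicity.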 The procedure, abridged:
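PR-UAS-bla HEK293T cells in medium with 2% charcoal-stripped FBS were treated with compounds plus R5020 for 16 hr at 37C. After the beta-lactamase read, CellTiter-Glo was added to the same wells and luminescence read after 30 min at room temperature.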
In the case of `CCOc1ccc2c(c1)C(C)=CC(C)(C)N2`, the call was inactive.
Still for that read-out and setting: as for `Oc1ccc2ccccc2c1N=Nc1ccccc1`, the entry is “inactive”; as for `CCc1c(C(=O)NN2CCCCC2)nn(-c2ccc(Cl)cc2Cl)c1-c1ccc(Br)cc1`, “inactive”; as for `Oc1ccc2c(c1)OC[C@@H](N1CCC(O)(c3ccc(F)cc3)CC1)[C@H]2O`, “inactive”.

The next assay addresses PGR (gene 5241) (UniProt P06401). Put plainly: TOX21_PR_LUC_Followup_Antagonist: Tox21 HEK293 Progesterone Receptor (PR) Antagonism Luciferase Follow-Up Assay (AID 2283938).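 Further: curve fitted upward as signal gain over DMSO baseline despite antagonist label.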 A digest of the protocol: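 HEK293-PR-A-luc cells, 3,000/well, preincubated 5 h at 37C before compound addition in DMSO; 16 h compound exposure at 37C. ONE-Glo luciferase luminescence read after 30 min at room temperature, fitted relative to DMSO baseline.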
With `C[C@]12C=CC(=O)C=C1CC[C@@H]1[C@@H]2C(=O)C[C@@]2(C)[C@H]1CC[C@]2(O)C(=O)CO`, the compound was classed as inactive.
On to `CCOc1ccc2c(c1)C(C)=CC(C)(C)N2`, for which the result was inactive.
The same measure, in the same setting: the value for `CCc1c(C(=O)NN2CCCCC2)nn(-c2ccc(Cl)cc2Cl)c1-c1ccc(Br)cc1` was “inactive”; that for `Oc1ccc2c(c1)OC[C@@H](N1CCC(O)(c3ccc(F)cc3)CC1)[C@H]2O` was “inactive”; that for `O=c1c(O)c(-c2ccc(O)c(O)c2)oc2cc(O)cc(O)c12` was “inactive”.

System in the next assay: not listed separately
Put plainly: TOX21_PR_LUC_Followup_Antagonist_viability: Viability Assessment in the Tox21 HEK293 Progesterone Receptor (PR) Antagonism Luciferase Follow-Up Assay (AID 2283940). The procedure, abridged: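 HEK293-PR-A-luc, 3,000 cells/well; 5 h at 37C/0% CO2; compound pin transfer; 16 h incubation; CellTiter-Glo ATP luminescence, signal loss = cytotoxicity.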
As to `C[C@]12C=CC(=O)C=C1CC[C@@H]1[C@@H]2C(=O)C[C@@]2(C)[C@H]1CC[C@]2(O)C(=O)CO`, the compound was classed as inactive.
Still for that read-out and setting: the value for `Oc1ccc2ccccc2c1N=Nc1ccccc1` was “inactive”; that for `CCc1c(C(=O)NN2CCCCC2)nn(-c2ccc(Cl)cc2Cl)c1-c1ccc(Br)cc1` was “inactive”; that for `Oc1ccc2c(c1)OC[C@@H](N1CCC(O)(c3ccc(F)cc3)CC1)[C@H]2O` was “inactive”.

System in another assay: not listed separately
Nature of the assay: TOX21_PR_LUC_Followup_Agonist_viability: Viability Assessment in the Tox21 HEK293 Progesterone Receptor (PR) Agonism Luciferase Follow-Up Assay (AID 2283941).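 Further: loss of signal means cytotoxicity so actives lower viability.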 The procedure, abridged: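 Multiplexed viability endpoint of the PR agonist luciferase follow-up: HEK293-PR-A-luc cells treated 16 h at 37C, with viability scored as decrease in CellTiter-Glo ATP signal.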
`C[C@]12C=CC(=O)C=C1CC[C@@H]1[C@@H]2C(=O)C[C@@]2(C)[C@H]1CC[C@]2(O)C(=O)CO`: the result was inactive.
The same measure, in the same setting: as for `CCOc1ccc2c(c1)C(C)=CC(C)(C)N2`, the entry is “inactive”.
As to `Oc1ccc2c(c1)OC[C@@H](N1CCC(O)(c3ccc(F)cc3)CC1)[C@H]2O`, the compound was classed as inactive.

Broadly, the AC50 is the concentration at which the activity in the assay is half-maximal.
